We go through 100 molecules from PubChem BioAssay AID504329 (Southern Research Specialized Biocontainment Screening …, 2011).

Among all 340,000 compounds or so, about 1,000 (0.29%) were called active. No stated cut-off is given here; in the data, inconclusive means inhibition above about 27% without an active follow-up result; inactive means below that. The list is a sample of the results. Entries with a potency or affinity are not part of this list.

The assay is described as follows: NS1A inhibition, H1N1 influenza, cell based functional assay (AID 504329). The note with it: percent inhibition, at 12.5 µM, stronger effect = higher value.
Consider `N#CC(c1ccccc1)c1cnccn1` (stereo not given), for which the inhibition is -11% (inactive). The figure for `COc1ccccc1N/N=C/c1c(CO)cnc(C)c1O` is 2.27% (inactive); for `Cc1ncc(CO)c(/C=N/NC(=S)Nc2ccc(C(C)C)cc2)c1O` it is 11.8% (inactive). For `COc1cc(/C=N/Nc2ccc(C(F)(F)F)cn2)cc(OC)c1O` the value was -10.9% (inactive); for `Oc1ccc(/C=N/Nc2ccc(C(F)(F)F)cn2)cc1`, 13.7% (inactive); for `Cc1ncc(CO)c(/C=N/Nc2cccc(Cl)n2)c1O`, -2.98% (inactive). For `Cc1ncc(CO)c(/C=N/NC(=S)Nc2ccc(Cl)c(Cl)c2)c1O` the value was 2.53% (inactive); for `COc1ccccc1N(C(=O)c1ccco1)C(C(=O)NC1CCCCC1)c1cc(OC)c(OC)c(OC)c1` (stereo not given), 7.04% (inactive).

Turning to `CC(C)=C1C2CCC1C1C(=O)N(NC(=O)COc3ccc(C(C)(C)C)cc3)C(=O)C21` (stereo not given), the inhibition is 4.52% (inactive).

On to `Cc1ccc(-c2nnn(CCOc3cccc(Br)c3)n2)cc1`, for which the inhibition is -6.07% (inactive). The figure for `c1ccc2nc3[nH]cnc3nc2c1` is 1.88% (inactive); for `COc1ccc(NC(=O)CC2(CC(=O)N3CCOCC3)CCCC2)cc1Cl` it is -1.17% (inactive); for `CC1CC(C)CN(S(=O)(=O)c2ccc(C(=O)Nc3nnc(C4CC4)o3)cc2)C1` (stereo not given) it is -2.79% (inactive).

As for `CC(C)(C)NC(=O)C(c1ccccc1F)N(Cc1ccco1)C(=O)c1csnn1` (stereo not given), the inhibition was -1.84% (inactive). The figure for `O=C(O)C(c1ccccc1)N1C(=O)/C(=C\c2ccc(O)c(O)c2)SC1=S` (stereo not given) is 10.8% (inactive).

`Cc1ccccc1/C=N/Nc1nc2ccccc2[nH]1`: the inhibition is -2.18% (inactive). Turning to `C(=N\Nc1nc2ccccc2[nH]1)/c1ccc2ncccc2c1`, the inhibition is -2.83% (inactive).

Consider `O=S1(=O)N=C(N/N=C/c2ccco2)c2ccccc21`, for which the inhibition was -20% (inactive). The figure for `Oc1ccccc1/C=N/Nc1nn[nH]n1` is -4.08% (inactive); for `Cc1nc2ccc(C(=O)N/N=C/c3cc([N+](=O)[O-])ccc3O)cc2[nH]1` it is 19% (inactive).

Consider `COc1ccc([N+](=O)[O-])cc1/C=N/Nc1nn[nH]n1`, for which the inhibition is -3.63% (inactive). The figure for `O=S1(=O)N=C(N/N=C/c2cccs2)c2ccccc21` is 3.71% (inactive). For `COc1ccc(O)c(/C=N/Nc2nc3ccccc3[nH]2)c1` the value was -13.2% (inactive).

Turning to `Cc1ccc(C(=O)N2CCN(c3ccccc3Cl)CC2)cc1[N+](=O)[O-]`, the inhibition is -8.39% (inactive). For `COCCn1c(-c2ccc(SC)cc2)nc2c1c(=O)[nH]c(=O)n2CC(C)C` the value was 6.85% (inactive). `Cc1ccc(C)c(OC(C)C(=O)Nc2nccs2)c1` (stereo not given): the inhibition was -0.26% (inactive).

As to `Cc1ccc(S(=O)(=O)N[C@H](C(=O)OCC(=O)NC(=O)Nc2ccc3c(c2)OCCO3)C(C)C)cc1`, the inhibition is -8.36% (inactive).

Take `CC(=O)Nc1ccc(NC(=O)C(C)OC(=O)C(C)SCC(=O)Nc2ccc(C)cc2)cc1` (stereo not given): the inhibition was -10.9% (inactive). As for `N#Cc1ccccc1S(=O)(=O)N1CCN(CC(=O)Nc2ccccc2C(=O)NC2CC2)CC1`, the inhibition was -1.3% (inactive).

For the molecule `Fc1ccc(-c2csc(-c3ccccn3)n2)cc1F`, the inhibition was -3.95% (inactive). The figure for `Cc1ccc2ccc3cccc4ccc1c2c34` is -18.9% (inactive); for `COc1cnc(-c2ccccn2)nc1Sc1ccc(F)cc1` it is 6.63% (inactive); for `O=[N+]([O-])c1cc(Cl)cc(/C=N/Nc2nc3ccccc3s2)c1O` it is 3.56% (inactive). The figure for `O=[N+]([O-])c1ccc(O)c(/C=N/Nc2ccccc2Cl)c1` is -14.4% (inactive). In the case of `O=[N+]([O-])c1cccc(/C=N/Nc2ccccn2)c1`, the inhibition is 0.08% (inactive). On to `O=[N+]([O-])c1ccc(/C=N/NC2=NS(=O)(=O)c3ccccc32)cc1`, for which the inhibition is 1.07% (inactive). For `O=[N+]([O-])c1ccc(Cl)cc1C=NNc1ccccn1` the value was -1.7% (inactive); for `O=[N+]([O-])c1ccc(NN=Cc2cc(Br)ccc2O)nc1`, 6.5% (inactive); for `O=[N+]([O-])c1ccc(/C=N/Nc2ccccn2)cc1`, -3.42% (inactive). In the case of `O=[N+]([O-])c1cccc(/C=N/NC2=NS(=O)(=O)c3ccccc32)c1`, the inhibition is -4.67% (inactive). For `O=C(NCCc1ccc2c(c1)OCCO2)c1ccc([N+](=O)[O-])cc1Cl` the value was -0.08% (inactive); for `O=C(CSc1nnnn1-c1ccc2c(c1)OCO2)NCc1ccccc1`, 0.06% (inactive). For `CCCCOc1c(Br)cc(CNCCCN2CCOCC2)cc1OC` the value was 1.13% (inactive).

Regarding `Cc1ccc(CNc2cc(C(=O)O)ccc2C)s1`, the inhibition was 14.2% (inactive). For `O=C(NCc1ccccc1F)C1CCCN1S(=O)(=O)c1ccc(F)cc1` (stereo not given) the value was 4.5% (inactive); for `O=C(O)c1cccc(NC(=O)c2ccccc2NC(=O)c2ccco2)c1`, -7.51% (inactive); for `CN(C)/C=C(\C(=O)c1cccc(Cl)c1)c1nnnn1-c1ccccc1`, -1.13% (inactive).

Consider `Nc1ccc(C(=O)C(=O)c2ccc(N)cc2)cc1`, for which the inhibition was 1.62% (inactive). The figure for `N=C(N)c1ccc(N)cc1` is 2.89% (inactive); for `CCOC(=O)c1cc(CC)sc1NC(=O)CC1SC(N)=NC1=O` (stereo not given) it is -8.66% (inactive); for `Cc1ccc(S(=O)(=O)Cn2nnnc2C(CC(C)C)N2CCN(C3CCCC3)CC2)cc1` (stereo not given) it is -5.05% (inactive).

Consider `COc1ccc(C(=O)N/N=C(\Cc2ncc[nH]2)c2ccccc2)cc1`, for which the inhibition is 1.55% (inactive). Regarding `COc1cc(C(=O)N/N=C(\Cc2ncc[nH]2)c2ccccc2)cc(OC)c1OC`, the inhibition was -5.85% (inactive). With `CN(CC(=O)Nc1ccccc1Cl)C(=O)COC(=O)c1ccc(-c2ccc(O)cc2)cc1`, the inhibition was -4.29% (inactive). The figure for `CCC(=O)Nc1ccc(C(=O)N/N=C/c2c(C)[nH]c3ccccc23)cc1` is 10.2% (inactive); for `CC(CNC(=O)c1cc(COc2c(F)cccc2F)on1)Oc1cccnc1` (stereo not given) it is 5.51% (inactive).

As to `O=C(NNC(=S)NC(=O)c1ccc(F)cc1)c1ccncc1`, the inhibition is -6.57% (inactive). The figure for `O=C(NNC(=S)NC(=O)c1cccnc1)c1ccc(F)cc1` is 3.02% (inactive); for `COc1ccc(/C=C/C(=O)NC(=S)NNC(=O)c2cnccn2)cc1` it is 22% (inactive); for `O=C(NNC(=S)NC(=O)c1cccnc1)c1ccc(Cl)cc1` it is -8.92% (inactive). For `O=C(NNC(=O)c1cnccn1)c1ccc(Cl)cc1` the value was -1.07% (inactive). For `O=C(/C=C/c1ccccc1)NC(=S)NNC(=O)c1cccnc1` the value was 11.7% (inactive); for `CSc1nsc(SCC(=O)N2CCCc3ccccc32)n1`, -4.75% (inactive).

Consider `COc1ccc(NC(C)=O)c2nc(C)c(C)nc12`, for which the inhibition is 2.97% (inactive). For `CC1(C)OC(c2ccccc2)=C/C(=C/C=Nc2ccccc2)O1` the value was -14.7% (inactive); for `CC1(C)OC(c2ccccc2)=C/C(=C/C=C2C(=O)NC(=O)NC2=O)O1`, 22.3% (inactive). The figure for `CCN(CC)C(=O)Oc1cc(=O)n2c3c(cccc13)CCC2` is 2.43% (inactive). `Cc1cc(C(=O)Nc2ccc3c(c2)OCO3)no1`: the inhibition is 6.49% (inactive).

Consider `O=C(COc1ccc(Cl)cc1Br)OCC(=O)c1ccc[nH]1`, for which the inhibition was -4.26% (inactive).

Regarding `COc1cc(C2SCC(=O)Nc3c2c(=O)[nH]n3C2CCCCCC2)cc(OC)c1OC` (stereo not given), the inhibition is 3.42% (inactive). For `N#Cc1ccccc1OCC(=O)Nc1ccccc1C(=O)NC1CC1`, the inhibition was -6.65% (inactive). The figure for `O=C(Cn1nc2ccccc2n1)N/N=C/c1cc(Cl)cc([N+](=O)[O-])c1O` is 17.6% (inactive).

For the molecule `COc1cc([N+](=O)[O-])cc(/C=N/NC(=O)Cn2nccc2C)c1O`, the inhibition was 13.5% (inactive). As to `CCOC(=O)c1c(C)[nH]c(C(=O)N/N=C\c2ccccc2Cl)c1C`, the inhibition was 1.32% (inactive).

In the case of `O=C(Cn1nnc(-c2ccccc2)n1)N/N=C/c1cc([N+](=O)[O-])ccc1O`, the inhibition is 0.1% (inactive). Consider `COc1cc([N+](=O)[O-])cc(/C=N/NC(=O)Cn2nc(C)cc2C)c1O`, for which the inhibition was -28.6% (inactive).

Take `CCOC(=O)c1c(C)[nH]c(C(=O)N/N=C\c2ccccc2O)c1C`: the inhibition was 0.86% (inactive). `Cc1cc(C)n(CC(=O)N/N=C/c2cc(Br)cc([N+](=O)[O-])c2O)n1`: the inhibition was 15.4% (inactive). For `Cc1cc(C)n(CC(=O)N/N=C/c2cccc([N+](=O)[O-])c2)n1` the value was 4.33% (inactive); for `COc1ccc(NC(=S)N(CCO)Cc2ccccc2)cc1`, 1.27% (inactive); for `CN(C(=O)c1cncc(Br)c1)C1C2CC3CC(C2)CC1C3` (stereo not given), 0.5% (inactive). Consider `O=C(COC(=O)C1CCC1)Nc1cc(S(=O)(=O)N2CCCCC2)ccc1Cl`, for which the inhibition was 3.86% (inactive). The figure for `O=C(c1cc(C2CC2)nn1-c1ccccc1)N1CCN(c2ncc(C(F)(F)F)cc2Cl)CC1` is -6.87% (inactive); for `CCc1ccccc1NCC(=O)Nc1ccccc1C(=O)OC` it is -3.34% (inactive); for `Cc1c(C)c2ccc(OCC(=O)c3ccccc3)cc2oc1=O` it is -16.6% (inactive).

On to `CC(=O)Nc1ccc(S(=O)(=O)N2CCN(CCc3ccccc3)CC2)cc1`, for which the inhibition was 0.26% (inactive). Take `Nc1ccccc1N=Cc1c(O)n(CCC2=CCCCC2)c(=O)[nH]c1=O`: the inhibition was -8.66% (inactive).

Regarding `COC(CNC(=O)C1CCCN(S(=O)(=O)c2c(C)noc2/C=C/c2cccs2)C1)OC` (stereo not given), the inhibition was 9.65% (inactive). The figure for `O=C(OCc1ccccc1)N1CCC2CC1c1cc(-c3ccccc3)ccc12` (stereo not given) is -8.29% (inactive); for `CCOc1cccc(CN2CCCC(CNC(=O)c3cccc(OC)c3OC)C2)c1` (stereo not given) it is 0.84% (inactive); for `COc1ccc(CCNC(=O)COC(=O)c2cc(S(=O)(=O)N3CCCC3)ccc2O)cc1` it is -7.2% (inactive). `C=CCCN(C(C(=O)OC)C(C)C)S(=O)(=O)c1ccccc1Br` (stereo not given): the inhibition is -12.7% (inactive). For `Cc1ccc(C)c(NC(=O)CCC(=O)N/N=C/c2cc([N+](=O)[O-])ccc2O)c1` the value was 8.85% (inactive).

Regarding `Cc1ccc(NC(=O)CCC(=O)N/N=C/c2cc([N+](=O)[O-])ccc2O)cc1`, the inhibition is -7.13% (inactive).

As to `COc1ccc(Br)cc1/C=N/NC(=O)Cn1nnnc1N`, the inhibition is 0.27% (inactive). Take `Nc1nnnn1CC(=O)N/N=C/c1cc([N+](=O)[O-])ccc1Cl`: the inhibition was -6.51% (inactive). The figure for `O=C(N/N=C/c1cc([N+](=O)[O-])ccc1O)Nc1ccccc1` is -0.02% (inactive). On to `Cc1ccccc1NC(=O)CCC(=O)N/N=C/c1cc([N+](=O)[O-])ccc1O`, for which the inhibition is 10.1% (inactive). The figure for `O=C(N/N=C/c1cc([N+](=O)[O-])ccc1O)C1CC1` is 4.39% (inactive); for `CN1CCN(CCC(=O)N/N=C/c2cc([N+](=O)[O-])ccc2OC(F)F)CC1` it is -8.9% (inactive).

By inhibition is commonly meant the change of the read-out against control, counted positive when it falls.
